The supplement of paper PMC6522484
± gives the standard deviation of the averaged measurements.

Key:
[1] = test system: DLD1; assay: cell viability (CellTiter-Glo) relative to plate median (fraction of plate median); higher = more viable cells; conditions: 5 µM; treatment time 24 h; reporter: 7TFP
In short: (§1)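 Library compounds, at a final 5 µM, stayed on reporter cells for 24 h. The cells were colorectal cancer lines stably transduced with lentiviral TCF/Wnt firefly luciferase reporters, seeded in 384-well plates 24 h before dosing. Firefly luciferase or CellTiterGlo luminescence from parallel plates was normalised to the plate median in webcellHTS2 (additive, no log transformation), and two independent replicates were averaged.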

[2] = test system: HCT116; assay: as above; conditions: 5 µM; treatment time 24 h; reporter: TCF4/Wnt
In short: as §1

[3] = test system: SW480; assay: as above; conditions: 5 µM; treatment time 24 h; reporter: 7TFP
In short: as §1

[4] = test system: DLD1; assay: TCF/Wnt firefly luciferase reporter signal relative to plate median (fraction of plate median); higher = higher Wnt reporter signal; conditions: 5 µM; treatment time 24 h; reporter: 7TFP
In short: as §1

[5] = test system: SW480; assay: as above; conditions: 5 µM; treatment time 24 h; reporter: 7TFP
In short: as §1

SMILES | cell viability [1] | cell viability [2] | cell viability [3] | TCF/Wnt firefly luciferase reporter signal [4] | TCF/Wnt firefly luciferase reporter signal [5]
CC(Cc1ccc(O)cc1)NCC(O)c1cc(O)cc(O)c1 (stereo not given) | 1.04 ± 0.068 | 1.1 ± 0.099 | 0.967 ± 0.012 | 0.9645 ± 0.0035 | 0.945 ± 0.013
O=[N+]([O-])O[C@@H]1CO[C@H]2[C@@H]1OC[C@@H]2O | 0.98 ± 0.018 | 1.06 ± 0.028 | 1.02 ± 0.03 | 0.989 ± 0.28 | 0.915 ± 0.12
CNC(=O)Oc1ccc2c(c1)[C@]1(C)CCN(C)[C@@H]1N2C | 0.948 ± 0.0071 | 0.889 ± 0.12 | 0.966 ± 0.047 | 1.08 ± 0.12 | 0.989 ± 0.072
COP(=S)(OC)SCn1nnc2ccccc2c1=O | 0.983 ± 0.02 | 0.939 ± 0.049 | 0.955 ± 0.0071 | 0.991 ± 0.13 | 0.903 ± 0.14
NNCc1ccccc1 | 1.08 ± 0.12 | 1.1 ± 0.13 | 1.06 ± 0.028 | 1.07 ± 0.057 | 1.03 ± 0.093
COC(C)(C)CCC[C@H](C)C/C=C/C(C)=C/C(=O)OC(C)C | 0.948 ± 0.1 | 1.02 ± 0.014 | 0.972 ± 0.083 | 0.968 ± 0.12 | 0.787 ± 0.08
O=c1ccc2c(O)c3ccoc3cc2o1 | 1.005 ± 0.0071 | 0.8825 ± 0.005 | 1.02 ± 0.028 | 0.926 ± 0.037 | 0.886 ± 0.034
C=C[C@H]1CN2CC[C@H]1C[C@@H]2[C@@H](O)c1ccnc2ccccc12 | 1.02 ± 0.055 | 0.963 ± 0.021 | 0.984 ± 0.023 | 1.03 ± 0.028 | 0.926 ± 0.014
CC1CC(Cl)CCC1C(=O)OC(C)(C)C (stereo not given) | 0.973 ± 0.052 | 1.045 ± 0.0071 | 0.956 ± 0.025 | 0.976 ± 0.034 | 0.989 ± 0.03
C[C@]12C=CC(=O)C=C1CC[C@@H]1[C@@H]2CC[C@]2(C)C(=O)CC[C@@H]12 | 1.07 ± 0.11 | 1.09 ± 0.035 | 1.11 ± 0.078 | 1.08 ± 0.19 | 1.025 ± 0.0071
CNC(C)(C)Cc1ccccc1 | 1.02 | 1.01 ± 0.021 | 1.06 ± 0.014 | 1.09 | 0.932 ± 0.04
N[C@@H](Cc1ccc(N(CCCl)CCCl)cc1)C(=O)O | 1.01 ± 0.17 | 1.02 ± 0.04 | 1 ± 0.04 | 0.986 ± 0.0057 | 0.936 ± 0.081
CC([C@H](O)c1ccccc1)N(C)C (stereo not given in full) | 0.991 ± 0.0014 | 1.015 ± 0.0071 | 0.966 ± 0.091 | 0.915 ± 0.09 | 0.975 ± 0.05
COc1cc2c(cc1OC)[C@@H]1C(=O)c3ccc(OC)c(CC=C(C)C)c3O[C@@H]1CO2 | 0.943 ± 0.11 | 0.849 ± 0.042 | 0.992 ± 0.011 | 0.848 ± 0.069 | 0.947 ± 0.13
C[N+]1(C)CCCC(OC(=O)C(O)(c2ccccc2)c2ccccc2)C1 (stereo not given) | 0.965 ± 0.036 | 0.936 ± 0.063 | 1.01 ± 0.014 | 1.05 ± 0.014 | 0.957 ± 0.043
CC(CC(C(N)=O)(c1ccccc1)c1ccccc1)N(C)C (stereo not given) | 0.995 ± 0.022 | 1.08 ± 0.035 | 1.01 ± 0.026 | 1 ± 0.014 | 1.01 ± 0.028
O=C1C=C2C(=CCOC2O)O1 (stereo not given) | 0.883 ± 0.19 | 0.606 ± 0.2 | 0.9575 ± 0.0064 | 0.993 ± 0.18 | 0.499 ± 0.025

SMILES | cell viability [1] | cell viability [2] | cell viability [3] | TCF/Wnt firefly luciferase reporter signal [4] | TCF/Wnt firefly luciferase reporter signal [5]
Nc1ccccc1C(=O)O [Anthranilic acid] | 0.906 ± 0.16 | 1 ± 0.037 | 0.98 ± 0.015 | 0.89 ± 0.044 | 1.04 ± 0.057
C[C@@H]1C[C@@H]([C@H](O)CC2CC(=O)NC(=O)C2)C(=O)[C@@H](C)C1 | 0.892 ± 0.059 | 0.5955 ± 0.0035 | 0.967 ± 0.076 | 0.387 ± 0.088 | 0.665 ± 0.15
N[C@@H]1C[C@H]1c1ccccc1.N[C@H]1C[C@@H]1c1ccccc1 | 1.02 ± 0.059 | 0.959 ± 0.0042 | 0.956 ± 0.033 | 1.05 ± 0.17 | 0.892 ± 0.12
COc1ccc(C(=O)O)cc1OC | 0.902 ± 0.18 | 1.04 ± 0.098 | 0.984 ± 0.023 | 0.949 ± 0.087 | 0.9985 ± 0.0021
O=P1(NCCCl)OCCCN1CCCl (stereo not given) | 1.03 ± 0.079 | 0.996 ± 0.021 | 0.973 ± 0.053 | 0.999 ± 0.28 | 0.97 ± 0.086
CC[C@@H](C)C(=O)O[C@H]1[C@H](O)[C@H]2[C@@H](CN3C[C@@H](C)CC[C@H]3[C@@]2(C)O)[C@@H]2C[C@]34O[C@]5(O)[C@@H](OC(=O)[C@](C)(O)[C@@H](C)O)CC[C@@]3(C)[C@@H]5[C@@H](OC(C)=O)[C@@H](OC(C)=O)[C@H]4[C@@]21O (stereo in doubt) | 1.03 ± 0.035 | 1.17 ± 0.085 | 1.08 ± 0.028 | 1.18 ± 0.092 | 1.08 ± 0.071
CC(C)c1cc2c(c(O)c1O)[C@@]1(C(=O)O)CCCC(C)(C)[C@@H]1CC2 | 0.981 ± 0.013 | 1.03 ± 0.079 | 1.03 ± 0.021 | 1.03 ± 0.021 | 0.944 ± 0.11
COC(=O)[C@]1(C)CC[C@]2(C)CC[C@]3(C)C4=CCc5c(cc(O)c(O)c5C)[C@]4(C)CC[C@@]3(C)[C@@H]2C1 | 0.9465 ± 0.0078 | 1.045 ± 0.0071 | 1.005 ± 0.0071 | 1.03 ± 0.054 | 1.11 ± 0.014
COc1c2c(cc3c1OCO3)CC[N+](C)=C2 | 0.978 ± 0.046 | 0.945 ± 0.072 | 0.991 ± 0.07 | 1 ± 0.036 | 1.075 ± 0.0071
NCCc1ccc(O)cc1 | 0.964 ± 0.11 | 0.93 ± 0.03 | 0.953 ± 0.036 | 0.993 ± 0.15 | 1.07 ± 0.014
CCCCOC(=O)c1ccccc1C(=O)OCCCC | 0.944 ± 0.044 | 0.98 ± 0.013 | 0.96 ± 0.071 | 0.847 ± 0.16 | 0.939 ± 0.03
Cc1ccc(O)cc1.Cc1cccc(O)c1.Cc1ccccc1O | 1.085 ± 0.0071 | 1.08 ± 0.14 | 1.01 ± 0.014 | 1.09 ± 0.064 | 1.09 ± 0.057
COc1cc(OC)c(OC)cc1C=O | 0.981 ± 0.13 | 1.01 ± 0.035 | 0.988 ± 0.06 | 0.925 ± 0.0042 | 0.963 ± 0.04
CC(C)(O)[C@@H]1[C@H]2OC(=O)[C@@H]1[C@]1(O)C[C@H]3O[C@]34C(=O)O[C@H]2[C@]14C | 1.03 ± 0.046 | 0.949 ± 0.021 | 1.025 ± 0.0071 | 1.02 ± 0.17 | 1.04 ± 0.089
CN1C[C@H](C(=O)N[C@]2(C)O[C@@]3(O)[C@@H]4CCCN4C(=O)[C@H](Cc4ccccc4)N3C2=O)C[C@@H]2c3cccc4[nH]cc(c34)C[C@H]21 | 0.89 ± 0.098 | 0.878 ± 0.054 | 1 ± 0.037 | 0.9 ± 0.052 | 0.884 ± 0.0057
O=C([O-])c1ccccc1-c1c2cc(Br)c(=O)cc-2oc2[c]([Hg+])c([O-])c(Br)cc12.[Na+].[Na+].[OH-] | 0.955 ± 0.0071 | 0.961 ± 0.13 | 0.945 ± 0.0099 | 1 ± 0.15 | 0.934 ± 0.052
CN1CCc2cc3c(cc2[C@H]1[C@@H]1OC(=O)c2c1ccc1c2OCO1)OCO3 | 1.06 ± 0.014 | 1.07 ± 0.13 | 1.05 ± 0.05 | 0.9 ± 0.011 | 1.045 ± 0.0071
